Measurements: PubChem BioAssay (NCI)
This is part of a sample that, as a whole, favours compounds with a hit. Of some 83,000 tested, about 20% had one in any assay.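 Single-concentration screen, 48 h exposure, 96-well plates. Endpoint: percent growth. Below 10 = active.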 A number with no mark means an inactive call. The source made the active and inactive calls.

Tests used:
Test in all cases: NCI-60 one-dose screen, 48 h (100 = growth as untreated, 0 = no growth, -100 = all killed)
Settings in all cases: 10 µM unless noted
NCI-H23 lung = test system: NCI-H23 lung
NCI-H226 lung = test system: NCI-H226 lung
NCI-H322M lung = test system: NCI-H322M lung
HOP-62 NSCLC = test system: HOP-62 NSCLC
NCI-H460 lung = test system: NCI-H460 lung
HOP-92 NSCLC = test system: HOP-92 NSCLC
NCI-H522 lung = test system: NCI-H522 lung
A549/ATCC NSCLC = test system: A549/ATCC NSCLC
786-0 renal = test system: 786-0 renal
COLO 205 colon = test system: COLO 205 colon
DU-145 prostate = test system: DU-145 prostate
K-562 leukemia = test system: K-562 leukemia
MALME-3M melanoma = test system: MALME-3M melanoma
MDA-MB-231 breast = test system: MDA-MB-231 breast
RXF 393 renal = test system: RXF 393 renal
SF-268 CNS = test system: SF-268 CNS
SF-295 CNS = test system: SF-295 CNS
SF-539 CNS = test system: SF-539 CNS
UACC-257 melanoma = test system: UACC-257 melanoma
M14 melanoma = test system: M14 melanoma

SMILES | growth (NCI-H23 lung) | growth (NCI-H226 lung) | growth (NCI-H322M lung) | growth (HOP-62 NSCLC) | growth (NCI-H460 lung) | growth (HOP-92 NSCLC) | growth (NCI-H522 lung) | growth (A549/ATCC NSCLC) | growth (786-0 renal) | growth (COLO 205 colon) | growth (DU-145 prostate) | growth (K-562 leukemia) | growth (MALME-3M melanoma) | growth (MDA-MB-231 breast) | growth (RXF 393 renal) | growth (SF-268 CNS) | growth (SF-295 CNS) | growth (SF-539 CNS) | growth (UACC-257 melanoma) | growth (M14 melanoma)
Cn1cc(-c2nc(-c3c[nH]c4ccncc34)cs2)c2cc(Br)ccc21 | -64.2% (active) | 0.662% (active) | -93.1% (active) | -69.7% (active) | -71.4% (active) | -91.9% (active) | -70.8% (active) | -70.3% (active) | -78.5% (active) | -71.1% (active) | -95.9% (active) | -54.2% (active) | -79.2% (active) | -80.7% (active) | -94.4% (active) | -73.7% (active) | -78% (active) | -98% (active) | -46.4% (active) | -74.2% (active)
CCn1cc(C(=O)NN=C2CCCCCC2)c(=O)c2ccc(C)nc21 | 89.5% | 82% | 88.7% | 94.8% | 92.4% | 80.7% | 75.3% | 82.6% | 87.2% | 97.8% | 89.2% | 72% | 97.1% | 87.1% | 100% | 84% | 77.7% | 100% | 87.8% | 103%
CN(C)c1ccc(C(=NO)c2ccc(N(C)C)cc2)cc1 | 47.3% | 78.5% | 81.3% | 46.2% | 7.18% (active) | 37.8% | -25.8% (active) | 31.4% | 57.3% | 42.8% | 56% | 17% | 29.8% | 63.5% | 33.5% | 50.6% | 3.86% (active) | 33.7% | 41.4% | 17.4%
COc1cc2c(c(OC)c1OC)C(=O)CC(c1cccc(NC(=O)c3ccccc3Br)c1)O2 (stereo not given) | 98.4% | 84.8% | 96% | 97.4% | 90.4% | 65.2% | 66.7% | 88.1% | 103% | 116% | 97.1% | 70.2% | 105% | 98.6% | 99.4% | 90.5% | 92.5% | 96.5% | 90.1% | 97.8%
C=CCN=C(N)SCCCCCCSC(N)=NCC=C | 105% | 97.1% | 103% | 75.1% | 102% | 63.3% | 64.4% | 86.8% | 92.2% | 86.4% | 107% | 79.2% | 98.7% | 94.8% | 109% | 95% | 97.3% | 99.6% | 87.8% | 92.4%
Clc1nn2c(Cn3cnc4c(NCc5ccccc5)ncnc43)nnc2c2ccccc12 | 53.6% | 42.5% | 21% | 37.9% | 34% | 5.22% (active) | 43.7% | 40% | 40% | 35.1% | 36.7% | 42.7% | 27.8% | 26.6% | 39% | 41.9% | 63.2% | 50.7% | 39.1% | 19.7%
N=c1sc(Cc2cc(Cl)ccc2Cl)cn1CC(=O)c1ccccc1 | 68.4% | 66.3% | 56.4% | 74.6% | 20.3% | 51.2% | 39.8% | 30% | 78.4% | 72.1% | 68.7% | 17% | 44.6% | 54.9% | 77.1% | 58.9% | 57.3% | 64.1% | 60.3% | 21.1%
CCCCCn1sc(=O)n(Cc2ccc(CNC(=O)OCc3ccc4c(Cl)cc(Cl)c(O)c4n3)cc2)c1=O | 73.2% | 65.8% | 55.7% | 41.7% | 27.1% | 76.2% | 66.1% | 49.7% | 61.2% | 106% | 63.9% | 45.8% | 70.4% | 75.6% | 32.5% | 66.6% | 35.1% | 77.1% | 87.9% | 58.8%
CC(/C=C1\SC(=S)N(CC(=O)NC(Cc2c[nH]c3ccccc23)C(=O)O)C1=O)=C\c1ccccc1 (stereo not given) | 99.9% | 102% | 102% | 96.3% | 103% | 106% | 93.3% | 103% | 102% | 116% | 112% | 107% | 107% | 104% | 106% | 92.8% | 104% | 104% | 100% | 103%
CCN(CC)CCN(CCN(CC)CC)c1ccccc1 | 93% | 94.6% | 103% | 98.5% | 107% | 67.3% | 79% | 93.1% | 67.4% | 97.8% | 109% | 93% | 110% | 89.6% | 90.8% | 97.7% | 111% | 87.6% | 93.1% | 82.3%
COc1cc(-c2nc(SCCC(C)C)nc(N3CCOCC3)c2C#N)cc(OC)c1OC | 74.2% | 106% | 91.2% | 28.6% | 12.2% | 81.9% | 65.8% | 22.4% | 66% | 63.8% | 41.6% | 74.5% | 92.3% | 68.5% | 101% | 40.3% | 98.9% | 55.5% | 95.8% | 96%
COc1ccc(-c2cc(-c3cc(OC)c(OC)c(OC)c3)c(C#N)c(=O)n2CCCCCC(=O)NO)cc1 | 97.3% | 92.2% | 95.7% | 102% | 96.6% | 88.5% | 89.5% | 87.2% | 101% | 120% | 92.5% | 83% | 97.8% | 75.9% | 92.9% | 91.6% | 91.2% | 90.4% | 99.6% | 99.5%
CCCCSCC(=O)c1ccccc1 | 86.2% | 99.6% | 89.7% | 80.9% | 109% | 94.5% | 58.2% | 78.1% | 99.8% | 100% | 103% | 97.3% | 89.6% | 102% | 114% | 97.1% | 105% | 98.4% | 80.9% | 99.4%
Cc1ccc(-c2nc(C(Cl)Cl)nc3cc(C)nn23)cc1 | -18.4% (active) | 70.2% | -24.9% (active) | 7.49% (active) | -64.8% (active) | 35% | 4.52% (active) | -4.14% (active) | 81.8% | -36.6% (active) | -12.6% (active) | 11.2% | -12.2% (active) | 8.58% (active) | -66% (active) | 21.4% | 17.8% | 35.1% | 55.8% | -9.67% (active)
O=C1/C=C/[C@@H](O)[C@@H]2C[C@@H](O)C[C@H]2/C=C/CCC[C@H](CCOCc2ccccc2)O1 | 7.5% (active) | -32.3% (active) | 31% | 30.9% | 16.2% | -16% (active) | -38.8% (active) | 14.5% | -51% (active) | -74.5% (active) | 12.6% | 10.2% | -24.6% (active) | -71.5% (active) | -2.06% (active) | 13.1% | -18.3% (active) | 26.2% | 20.4% | 9.22% (active)
